PP5 inh: blocks human protein phosphatase 5 activity; purified PP5c, OMFP substrate fluorescence; inhibition, % at 6.7 µM; P53041; 320,000 tested, 0.18% active;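 active = inhibition above the campaign's mean inhibition across all tested compounds plus 3 SD, cut at about 9.5% in these data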;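 also: 0% = DMSO only and 100% = 100 µM cantharidin control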
Calb FLC: affects C. albicans growth with fluconazole | C. albicans CaCi-2 (fluconazole-resistant clinical isolate) + fluconazole, Alamar Blue growth, 48 h | growth inhibition, % (no concentration beside the values) | 300,000 tested, 0.57% active | AID 1979;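 active = growth inhibition above about 58% in most replicates, limit read from the data, passing the limit was not always enough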;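 also: all wells also contain fluconazole at 8 µg/ml as a sub-toxic cotreatment; 0% = median of DMSO wells and 100% = median of geldanamycin control wells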
ALR H2O2 inh: human ALR oxidase inhibition via reduced H2O2 | 290,000 tested, 3.8% active | purified ALR, DTT oxidation, H2O2 HRP-luminol luminescence | P55789 | AID 485317 | inhibition, % (no concentration beside the values);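 active = mean replicate inhibition above about 79%, with every replicate also reaching it, limit read from the data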
Target sequence (P55789 whole entry, looked up): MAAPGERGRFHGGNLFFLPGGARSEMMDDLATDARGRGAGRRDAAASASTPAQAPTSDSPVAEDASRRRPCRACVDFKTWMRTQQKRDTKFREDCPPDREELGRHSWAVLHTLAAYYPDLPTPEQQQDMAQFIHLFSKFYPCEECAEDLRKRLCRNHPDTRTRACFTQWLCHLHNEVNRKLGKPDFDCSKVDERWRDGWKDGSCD
PP1 inh: counter-screen for PP5 inhibitors: inhibitors of human PP1-alpha; inhibition, % at 6.7 µM; 320,000 tested, 0.9% active; purified PP1alpha, OMFP fluorescence;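 active = inhibition above the mean inhibition of all tested compounds plus 3 SD, computed separately for each screening campaign, cut at about 15% in these data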
CSC inhib: cancer stem cell inhibition. cancer stem cell-like cells viability, luminescence. inhibition, % at 7.5 µM. 300,000 tested, 1.1% active; in the data active = inhibition above about 75%; tested in HMLE shEcad cells
* = called active by the depositor; ? = inconclusive; . = not tested or not shown. A selection: hits, their analogues and other compounds. The true share with any hit is near 5.4%.

SMILES	PP5 inh	Calb FLC	ALR H2O2 inh	PP1 inh	CSC inhib
COC(=O)c1[nH]c2ccc(Cl)cc2c1NC(=O)C1CC1	-2.8	-2.3	-9.3	-1.7	-7.7
CC(=O)Nc1cc2nc(C)n(Cc3ccccc3[N+](=O)[O-])c2nc1C	-0.8	-1.0	-4.9	-2.6	-15.9
CC1=CC(C)(C)N(C(=O)c2ccc(F)cc2)c2cc3c(cc21)OCO3	1.1	65.1	97.9*	1.4	-1.8
CCOC(=O)C1=C(C)NC2=C(C(=O)CCC2)C1c1ccc(N(C)C)cc1 (stereo not given)	1.1	4.3	73.6	-2.5	-5.4
Cc1c(OCC(F)(F)F)ccnc1CS(=O)c1nc2ccccc2[nH]1 (stereo not given)	-0.5	2.9	97.1*	0.3	-16.0
COc1cc(-c2nnc3sc(-c4ccco4)nn23)cc(OC)c1OC	-2.6	-2.0	98.2*	-1.3	-3.6
Brc1ccc(-c2ncc3ccccn23)cc1	0.2	-2.3	88.6*	0.3	-9.3
CCOC(=O)/C(C#N)=C\N(C)C	2.8	-2.1	1.7	0.4	-9.5
C/C(=N\NC(=O)c1ccc(Cl)cc1)c1ccccn1	-1.8	15.9	0.6	-1.9	98.1*
COc1ccc(/C=C/C(=O)c2ccc3c(c2)OCCO3)cc1[N+](=O)[O-]	-0.4	39.1	36.1	-1.1	16.7
COc1cc([N+](=O)[O-])cc(/C=N/NC(=O)c2cncc(Br)c2)c1O	0.4	-0.5	8.3	10.1	2.7
COc1ccc(CCn2c(C3CCCCC3)nc3c(c(=O)c4ccccc4n3C)c2=O)cc1	-0.1	45.0	-3.3	16.2*	?
O=C1CCCN1CCCNC(=S)Nc1ccc(F)cc1	1.4	-4.1	-2.7	-3.2	-9.1
c1ccc(CN2CCC(Nc3nc(-c4ccccc4)nc4ccccc34)CC2)cc1	5.3	-1.7	-21.9	7.1	139.0*
CN(CC(=O)Nc1ccc2c(c1)OCCO2)CC(=O)Nc1ccc(F)c(F)c1F	.	.	-0.6	.	-17.2
COc1ccc(Cl)cc1NC(=O)C(C)OC(=O)c1ccc(NS(=O)(=O)c2ccc3[nH]c(=O)[nH]c3c2)cc1 (stereo not given)	3.8	0.3	-0.8	3.6	2.7
Cc1cc(C)c2sc(NC(=O)c3ccc([N+](=O)[O-])o3)nc2c1	0.0	4.4	-13.7	-2.5	92.2*
O=C(NCCc1ccncc1)Nc1cccc(Cl)c1	1.1	-8.0	-1.1	2.2	10.4
CCOC(=O)C1CCCN(C(=S)Nc2ccc(Nc3ccccc3)cc2)C1 (stereo not given)	3.5	-10.5	96.7*	-1.0	-3.4
O=c1[nH]c(Cc2cccc(C(F)(F)F)c2)nc2ccccc12	0.9	3.8	.	-0.2	-1.0
CCc1ccc(OCC(=O)NC(=S)Nc2ccc(C)cc2C)c(Br)c1	2.9	4.3	-2.7	-1.1	0.3
O=C(Nc1ccccc1Cl)c1c(F)c(F)c(F)c(F)c1F	0.9	-22.4	.	0.1	14.9
CCOC(=O)/C(C#N)=C/C=C1/C=CC=CN1C	-0.4	-3.7	95.3*	-1.4	-12.3
COc1ccc(N2C(=O)CS(=O)C(c3ccccc3)C2=O)cc1 (stereo not given)	2.6	16.8	98.3*	-4.6	14.2
O=C(NC1=NCCS1)c1csc2ccccc12	1.8	-2.3	98.5*	-3.1	8.2
SMILES	PP5 inh	Calb FLC	ALR H2O2 inh	PP1 inh	CSC inhib
COc1cc(CNCCc2ccc(S(N)(=O)=O)cc2)ccc1OCC(=O)NC(C)(C)C	2.2	?	-1.6	0.2	-0.7
COc1c(Cl)cc(C(=O)NN)cc1Cl	3.0	15.0	88.9*	-2.1	10.7
Cc1c(C(=O)OCc2nnc(-c3ccccc3)o2)oc2ccccc12	.	.	.	.	-15.6
O=C1N=NC(=O)N1c1ccccc1	-0.3	.	87.5*	-1.4	-5.9
C=CCn1c(Cc2ccc(OC(C)C)c(Cl)c2)nnc1SCC(N)=O	-1.0	-4.4	0.5	-1.7	-2.1
COc1ccc(-c2nc(CSCC(=O)NCc3ccc4c(c3)OCO4)c(C)o2)cc1	-0.2	-4.3	-5.2	-3.0	10.6
Nc1c(C(=O)Nc2ccc(Br)cc2)sc2nc(-c3ccco3)ccc12	0.9	-5.2	0.4	16.0*	-2.8
CCN1C(=O)/C(=C/c2cccs2)SC1=Nc1ccc(OC)cc1	-0.9	-9.7	-16.4	-1.4	15.8
Cc1ccc(CNC(=O)c2cccc3c2C(=O)c2ccc(N4CCOCC4)cc2S3(=O)=O)cc1	-0.2	.	-8.5	-5.2	-6.1
CC1CCC(NC(=O)CCNC(=O)c2ccccc2)CC1 (stereo not given)	0.1	106.9*	-2.5	-0.6	-1.3

Bioassay records from PubChem.
